D2 ag-1 = agonists of human D2 dopamine receptor. P14416. HEK293 T-REx D2 cells, calcium flux agonist mode. activation, % at 2 µM. 340,000 compounds, 0.53% hits;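 active = activation over 3 SD above normal in the single-dose calcium agonist read, cut at about 30% in these data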; also: 0% is about no effect
Target sequence (P14416 whole entry, looked up): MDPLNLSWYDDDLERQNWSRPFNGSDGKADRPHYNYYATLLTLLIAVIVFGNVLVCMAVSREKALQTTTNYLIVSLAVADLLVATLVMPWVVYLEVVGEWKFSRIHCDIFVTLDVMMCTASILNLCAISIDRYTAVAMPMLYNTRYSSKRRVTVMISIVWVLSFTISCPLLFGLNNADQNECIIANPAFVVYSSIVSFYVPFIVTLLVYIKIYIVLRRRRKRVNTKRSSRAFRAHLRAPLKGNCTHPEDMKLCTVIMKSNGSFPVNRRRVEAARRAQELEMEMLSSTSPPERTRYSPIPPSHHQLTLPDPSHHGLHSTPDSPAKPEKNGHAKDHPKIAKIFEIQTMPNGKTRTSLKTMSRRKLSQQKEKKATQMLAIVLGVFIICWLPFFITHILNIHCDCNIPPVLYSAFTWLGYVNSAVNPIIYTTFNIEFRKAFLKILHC
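Tetracycline-induced HEK293 T-REx cells with force-coupled D2 receptor, plated overnight at 30 C, loaded with no-wash calcium dye. After a 10 s baseline, compound was pin-added and calcium flux read kinetically for 180 s; calcium rises flagged agonists.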
D2 PAM-1 = positive allosteric modulators of human D2 dopamine receptor; P14416; DiscoveRx D2 beta-arrestin cells, luminescence, 90 min; 100% = 57 uM dopamine signal; potentiation, % (concentration not given with the values); 360,000 compounds, 0.23% hits; in the data active = potentiation above about 50%; inconclusive = mostly about 30% to 49%
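PathHunter beta-arrestin assay in DiscoveRx D2 cells. Compounds were added with an EC20 of dopamine (50 nM final) for 90 min at 37 deg C. Luminescence was read 1 h after detection reagent, with 57 uM dopamine as the EC100 control.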
D2 antag = D2 dopamine receptor (human) antagonism | inhibition, % at 10 µM | 340,000 compounds, 2% hits | HEK293 TREx D2 cells, calcium flux, dopamine EC80; in the data active = inhibition above about 30%; inactive = below that, where a call was filed; also: 0% is about no effect
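In this primary screen, negative modulation is detected by tracking calcium flux after an EC80 dopamine challenge in inducible HEK293 T-REx D2 cells preexposed to test compound for 180 s.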
D2 ag-2 = agonists of human D2 dopamine receptor (beta-arrestin); P14416; DiscoveRx PathHunter D2 beta-arrestin, luminescence, 90 min; 100% = 57 uM dopamine signal; activation, % (test concentration not listed); 360,000 compounds, 0.084% hits; in the data active = activation above about 40%; inconclusive = between about 15% and that limit
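DiscoveRx PathHunter D2 beta-arrestin cells (2,100/well) attached overnight, then compound-stimulated 90 min at 37 C in HBSS/10 mM HEPES/0.1% Tween-20 buffer; beta-galactosidase complementation read by luminescence after 1 h at ambient temperature. Dopamine 57 uM final (EC100) as control.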
D2 PAM-2 = positive allosteric modulators of human D2 dopamine receptor. P14416. HEK293 T-REx D2, calcium flux, EC20 dopamine potentiation. potentiation, % at 10 µM. 340,000 compounds, 0.34% hits;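 active = potentiation over 3 SD above the plate norm, cut at about 30% in these data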; also: 0% is about no effect
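Potentiation of an EC20 dopamine calcium response measured kinetically over 180 s, after a preceding 180 s compound-only read flagging agonists. Cells: inducible Hek293 Trex D2 line, 4000/well, cultured overnight at 30 C before dye loading.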
* marks the source's active call; other numbers are inactive results; ? = inconclusive; · = not tested or not shown. An excerpt weighted towards active compounds, which were near 2.4% of everything screened.

SMILES	D2 ag-1	D2 PAM-1	D2 antag	D2 ag-2	D2 PAM-2
O=C(NCCc1ccc(Cl)cc1)C1CCN(S(=O)(=O)c2ccc3[nH]ccc3c2)CC1	-0.5	·	·	·	-8.7
CCN(CC)S(=O)(=O)c1ccc(C(=O)N2CC(=O)Nc3ccc(F)cc3C2c2ccccc2)cc1 (centres undefined)	0.8	·	·	·	2.1
O=C(NCCN1CCOCC1)c1cccc(NS(=O)(=O)c2ccc(Br)cc2)c1	0.2	-16.0	33.1*	1.3	8.1
CCC(Sc1nc2n[nH]c(C)c2c(=N)n1-c1ccc(Br)cc1)C(=O)N(CC)CC (centres undefined)	0.1	·	·	·	7.4
CN(Cc1ccc(F)cc1)C(=O)c1cc(COc2ccc(-n3cncn3)cc2)on1	0.4	66.6*	-9.7	1.9	1.9
Cc1ccc(/C=C/C(=O)Nc2nccs2)o1	0.2	53.4*	11.2	8.2	1.4
O=C(CCc1ccc(Oc2cc([N+](=O)[O-])cc([N+](=O)[O-])c2)cc1)Nc1cccc(Cl)c1	-1.0	64.0*	-5.6	?	-3.3
CCOC(=O)Cn1cnc2c(nnn2-c2cccc(OC)c2)c1=O	0.1	5.4	7.8	-6.4	0.7
CCC1CCCCN1S(=O)(=O)c1ccc(NC(=O)c2nc(SC)ncc2Cl)cc1 (centres undefined)	0.4	·	·	·	12.7
CN(C)Cc1nc2c(c(=O)[nH]1)C1(CCCCC1)Cc1ccccc1-2	0.7	-16.0	36.9*	-3.1	-4.8
Cc1nn(-c2ccc(F)cc2)c(-n2cccc2)c1C(=O)NCCCN1CCN(c2ccccc2F)CC1	22.4	·	·	·	-22.9
Cc1c(C)n(-c2ccccc2)c2ncnc(NCCN(C)C)c12	-0.4	-22.5	39.7*	-5.6	-24.7
Cc1ccc2[nH]c(=O)c(CN(Cc3ccco3)C(=O)c3ccncc3)cc2c1	0.3	-2.0	-1.7	0.1	-0.1
CCOc1ccc(CCNC(=O)c2ccc3c(c2)N(Cc2ccc(F)cc2)CCS3)cc1	·	·	·	·	3.6
CC1(C)S[C@@H]2[C@H](NC(=O)C(C(=O)O)c3ccccc3)C(=O)N2[C@H]1C(=O)O (some centres undefined)	1.2	5.2	32.8*	-5.8	7.7
CCC(Sc1nnc2c3ccccc3n(CC)c2n1)C(=O)Nc1ccc(NC(C)=O)cc1 (centres undefined)	0.4	·	·	·	-3.1
CC(=O)Nc1ccc(S(=O)(=O)N2CCCN(S(=O)(=O)c3ccc(C)cc3)CC2)cc1	0.1	-2.3	30.7*	1.2	-1.3
COc1ccc(/C=N/Nc2nc(-c3cccc(S(=O)(=O)N4CCCC4)c3)cs2)cc1OC	0.1	10.3	5.8	5.0	0.8
CCc1cc2c(cc3c(=O)n(CC(=O)NCCc4ccccc4)ncn32)s1	-0.2	·	·	·	-16.8
CNC(=O)c1ccc(-c2sc3nc(N4CCOCC4)c4c(c3c2N)CC(C)(C)OC4)o1	-1.2	5.4	40.6*	-1.3	-1.9
CCc1ccc2oc(C(=O)N(Cc3ccc(N(C)C)cc3)Cc3ccco3)c(C)c2c1	1.5	·	·	·	-2.0
Cc1c(C(=O)Nc2ccccc2)sc2nc(-c3cc4cc(Cl)ccc4oc3=O)[nH]c(=O)c12	0.4	·	·	·	-5.1
CN1CCc2c(c3ccccc3n2C)C1	0.8	-45.1	61.4*	-0.9	-20.5
CCCC(=O)Nc1ccc(-c2nc3ncccc3o2)cc1C	0.5	·	·	·	-28.9
CCN(C(=O)CCn1cnc2onc(-c3ccc(F)cc3)c2c1=O)c1ccc(OC)cc1	0.0	·	·	·	6.0
SMILES	D2 ag-1	D2 PAM-1	D2 antag	D2 ag-2	D2 PAM-2
CC(=O)Nc1cccc(NC(=O)Nc2cccc3ccccc23)c1	0.3	-9.2	46.0*	1.9	-11.5
N#Cc1c(-c2ccc(F)cc2)noc1N	0.8	96.1*	-4.2	?	-0.2
COCCCNC(=O)c1ccc(Cn2c(=O)c3ccccc3n(CC(=O)Nc3c(C)cccc3C)c2=O)cc1	0.0	·	·	·	·
O=c1[nH]c2ccccc2n1CCCN1CCCCC1	0.2	-20.1	20.2	0.6	-21.0
CC(C)CC(=O)Nc1ccccc1N1CCN(C(=O)c2ccccc2)CC1	-0.2	62.3*	22.8	3.5	19.8
COc1cc(NC(C)=O)c2ncccc2c1NC(C)=O	0.9	-4.0	36.7*	-5.9	13.3
C=CCn1c(-c2ccc(OC)c(OC)c2)n[nH]c1=S	1.1	-12.7	-16.6	-0.9	17.6
CCN(CC)c1ccc(CN(C(=O)c2cccs2)C2CCS(=O)(=O)C2)cc1 (centres undefined)	0.1	-14.3	30.1*	-4.6	9.1
CCCNC(=S)NC1CC2CCCC(C1)N2Cc1ccc(F)cc1 (centres undefined)	0.0	-77.6	80.6*	-0.2	-20.6
CCOC(=O)c1cc(NC(=O)CN2CCCC2)cc(C(=O)OCC)c1	-1.7	-3.3	9.2	3.3	35.6*
CCN(CC)CCn1c2ccccc2c2nc3ccccc3nc21	-0.1	-27.6	-3.1	-4.4	-8.0
O=C(O)c1ccc(NS(=O)(=O)c2cc(C(=O)O)ccc2Br)cc1	-0.3	70.0*	1.4	6.5	1.1
COc1ccc(C)cc1NC1(c2ccccc2)C(=O)c2ccccc2C1=O	·	·	·	·	-1.1
O=C1C2CCCN2C(=O)N1CCCN1CCN(c2cccc(Br)c2)CC1 (centres undefined)	-0.5	-5.1	-17.2	2.7	18.4
FC(F)(F)c1cccc(CN2CCC(c3cc(-c4cccs4)n[nH]3)CC2)c1	0.1	-16.1	83.9*	3.0	-33.0
O=C(NCc1ccccc1F)C(=O)NCC(c1ccco1)S(=O)(=O)c1ccccc1 (centres undefined)	·	·	·	·	18.1
CC1CCCN(CCCNC(=O)c2coc3nc4ccccc4nc23)C1 (centres undefined)	0.0	-31.2	32.6*	-2.8	-3.5
COCCn1nnnc1C(c1cc2cccc(C)c2[nH]c1=O)N1CCN(c2ccccc2F)CC1 (centres undefined)	12.0	-38.4	34.3*	-1.0	-11.5
CC(C)OCCCNC(=O)Cc1ccc(F)cc1	0.9	-3.3	57.1*	-1.3	-20.4
Cc1cc(N2CCN(c3cccc(C(F)(F)F)c3)CC2)n2nc(-c3ccccc3C)nc2n1	-1.0	·	·	·	1.8
CCN1CCN(C2CC(=O)NC2=O)CC1 (centres undefined)	-0.6	·	-4.8	·	1.6
COc1cccc(-c2cc(=O)c3cc(NC(C)=O)ccc3[nH]2)c1	0.9	-18.9	33.8*	-1.5	0.2
CCN(CC)S(=O)(=O)c1ccc2c(c1)c(=O)c(C(=O)N1CCN(c3ccc(F)cc3)CC1)cn2C	0.7	·	·	·	-0.7
N#C/C(=C\c1coc2ccc(O)cc2c1=O)C(=O)Nc1nc2ccccc2s1	59.1*	0.2	-7.8	8.4	-0.6
O=C(Cc1ccc(Cl)cc1)Nc1ccc(Br)cc1	-0.4	-26.0	43.9*	1.2	-21.9
Cc1ccc(C(=O)N/C(=C\c2sccc2C)C(=O)NCCCN2CCOCC2)cc1	0.1	-11.1	31.3*	-3.0	-8.6
COc1ccccc1NC(=O)c1oc2ccccc2c1NC(=O)COc1cccc(C)c1	0.0	·	·	·	-4.4

Screening results deposited in PubChem by National Center for Advancing Translational Sciences (NCATS).
